Compounds without any hit were thinned out: in the full panel of roughly 83,000, 20% have a hit.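 In brief: 96-well plates, 48 h treatment, single concentration, percent growth endpoint.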 Calls of active or inactive are those of the source. The calls were made as follows: active = growth percent below 10; inactive = the rest.
Assays:
Assay in all cases: NCI-60 one-dose screen, 48 h (100 = growth as untreated, 0 = no growth, -100 = all killed)
Conditions in all cases: 10 µM unless noted
HCT-15 colon = test system: HCT-15 colon
HT29 colon = test system: HT29 colon
SNB-75 CNS = test system: SNB-75 CNS
SNB-19 CNS = test system: SNB-19 CNS
U251 CNS = test system: U251 CNS
PC-3 prostate = test system: PC-3 prostate
SK-MEL-5 melanoma = test system: SK-MEL-5 melanoma
UACC-62 melanoma = test system: UACC-62 melanoma
LOX IMVI melanoma = test system: LOX IMVI melanoma
SK-MEL-28 melanoma = test system: SK-MEL-28 melanoma

Measured: growth

COC(=O)/C=C1\SC(=Nc2cccc(OC)c2)N(CCc2c[nH]c3ccccc23)C1=O
inactive: HCT-15 colon 39.9% | HT29 colon 12.2% | SNB-75 CNS 85% | SNB-19 CNS 72.9% | U251 CNS 53.9% | PC-3 prostate 40.1% | SK-MEL-5 melanoma 77.2% | UACC-62 melanoma 44.1% | LOX IMVI melanoma 49.3% | SK-MEL-28 melanoma 89.6%

O=CN1N=C(c2ccc(F)cc2)CC1c1cccc(Nc2ccnc3cc(C(F)(F)F)ccc23)c1 (stereo not given)
inactive: HCT-15 colon 58% | HT29 colon 47.8% | SNB-75 CNS 92% | SNB-19 CNS 63.9% | U251 CNS 53.2% | PC-3 prostate 41.8% | UACC-62 melanoma 53.4% | LOX IMVI melanoma 40.2% | SK-MEL-28 melanoma 82.2%
active: SK-MEL-5 melanoma -15.2%

O=C1NN(c2ccccc2)C(c2ccc(Cl)cc2)N2CCC[C@H]12 (stereo not given in full)
inactive: HCT-15 colon 92.9% | HT29 colon 101% | SNB-75 CNS 75.6% | SNB-19 CNS 94.6% | U251 CNS 101% | PC-3 prostate 99.6% | SK-MEL-5 melanoma 96.1% | UACC-62 melanoma 87.3% | LOX IMVI melanoma 87.8% | SK-MEL-28 melanoma 104%

O=C1CS/C(=N/c2nnc(-c3ccc(O)cc3)s2)N1
inactive: HCT-15 colon 101% | HT29 colon 103% | SNB-75 CNS 111% | SNB-19 CNS 108% | U251 CNS 101% | PC-3 prostate 99.5% | SK-MEL-5 melanoma 102% | UACC-62 melanoma 108% | LOX IMVI melanoma 92.2% | SK-MEL-28 melanoma 110%

COc1cc(NC(=O)Nc2cnc(Nc3ccc(N4CCOCC4)cc3)nc2Oc2ccc(F)cc2)cc(OC)c1
inactive: HCT-15 colon 104% | HT29 colon 86.9% | SNB-75 CNS 100% | SNB-19 CNS 96% | U251 CNS 78.8% | PC-3 prostate 83% | SK-MEL-5 melanoma 80.6% | UACC-62 melanoma 106% | LOX IMVI melanoma 91% | SK-MEL-28 melanoma 106%

CCCCCCCc1n(Cc2ccc3ccccc3c2)c2ccccc2[n+]1Cc1ccc2ccccc2c1
active: HCT-15 colon -80% | HT29 colon -84.3% | SNB-75 CNS -86.8% | SNB-19 CNS -77.9% | U251 CNS -79.8% | PC-3 prostate -88.7% | SK-MEL-5 melanoma -92.8% | UACC-62 melanoma -89.6% | LOX IMVI melanoma -75.1% | SK-MEL-28 melanoma -85.4%

c1ccc2nc(N3CCOCC3)c(N3CCCCC3)nc2c1
inactive: HCT-15 colon 100% | HT29 colon 96.1% | SNB-75 CNS 76.7% | SNB-19 CNS 93.9% | U251 CNS 96.9% | PC-3 prostate 90.8% | SK-MEL-5 melanoma 96.8% | UACC-62 melanoma 83.1% | LOX IMVI melanoma 99.1% | SK-MEL-28 melanoma 109%

O=C(O)c1ccc(-n2cc(/C=N/Nc3ccc(Cl)cc3Cl)c(-c3ccccc3)n2)cc1
inactive: HCT-15 colon 72% | HT29 colon 94.9% | SNB-75 CNS 88.4% | SNB-19 CNS 101% | U251 CNS 90.5% | PC-3 prostate 80.7% | SK-MEL-5 melanoma 87.1% | UACC-62 melanoma 96.2% | LOX IMVI melanoma 91.9% | SK-MEL-28 melanoma 103%

C/C(=N\NC(=O)c1ccncc1)c1ccc(N)cc1
inactive: HCT-15 colon 103% | HT29 colon 97.2% | SNB-75 CNS 88.8% | SNB-19 CNS 94.6% | U251 CNS 97.7% | PC-3 prostate 85.8% | SK-MEL-5 melanoma 98.8% | UACC-62 melanoma 93.6% | LOX IMVI melanoma 98% | SK-MEL-28 melanoma 106%

COc1ccc(/C=C/C(=O)/C=C(/C=C/c2ccc(OC)c(OC)c2)OB(F)F)cc1OC
inactive: SNB-75 CNS 76.8% | SNB-19 CNS 52.9% | PC-3 prostate 31.5% | SK-MEL-5 melanoma 56.6% | UACC-62 melanoma 52.6% | SK-MEL-28 melanoma 29.6%
active: HCT-15 colon 0.848% | HT29 colon 3% | U251 CNS 8.37% | LOX IMVI melanoma 5.12%

O=C(Nc1cc(Nc2ncccc2-c2ncnc3nc[nH]c23)ccc1F)c1cc(C(F)(F)F)cc(C(F)(F)F)c1
inactive: SNB-19 CNS 13.7%
active: HCT-15 colon -67% | HT29 colon -23.8% | SNB-75 CNS -39.5% | U251 CNS -12.1% | PC-3 prostate -45.1% | SK-MEL-5 melanoma -17.5% | UACC-62 melanoma -23.6% | LOX IMVI melanoma -69.4% | SK-MEL-28 melanoma -66.1%

Cc1cc(O)cc(O)c1N=NC1=NCCS1
inactive: HCT-15 colon 102% | HT29 colon 95.7% | SNB-75 CNS 81.7% | SNB-19 CNS 107% | U251 CNS 105% | PC-3 prostate 107% | SK-MEL-5 melanoma 111% | UACC-62 melanoma 99.5% | LOX IMVI melanoma 97.2% | SK-MEL-28 melanoma 98.5%

COc1ccc(-c2nc(C#N)c(NCC(c3ccco3)N3CCCC3)o2)cc1 (stereo not given)
inactive: HCT-15 colon 30.9% | HT29 colon 10.7% | SNB-75 CNS 40.6% | SNB-19 CNS 51.9% | U251 CNS 35.7% | PC-3 prostate 37% | SK-MEL-5 melanoma 24.6% | UACC-62 melanoma 47.2% | LOX IMVI melanoma 41.4% | SK-MEL-28 melanoma 61.7%

Source: PubChem BioAssay (NCI)
